Assay outcomes (PubChem BioAssay)
A selection: hits, their analogues and other compounds. The true share with any hit is near 17%.
DT40 TDP1 CPT: qHTS for Inhibitors of human tyrosyl-DNA phosphodiesterase 1 (TDP1): qHTS in cells in presence of CPT | chicken DT40 Tdp1-/-;hTDP1 cells + 20 nM CPT, ATP luminescence, 48 h | Potency, µM (series often up to 46.2 µM), for the others: top-dose activity change, negative = growth inhibition, actives largely listed as inhibitors | hit rate 12% among 420,000; note: % is set by controls: 0 for no effect and ±100 for the full control effect; nearly all actives have a fitted effect of over 55% in size
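Cell growth measured by CellTiter-Glo luminescence after a minimum 48 h, 37 C compound exposure with 20 nM CPT in Tdp1-knockout DT40 cells stably expressing hTDP1, seeded 400/well; qHTS titration format.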
TGFb inhibitor: qHTS for Inhibitors of TGF-b; HepG2 CAGA-GFP TGF-b/SMAD3 reporter, GFP fluorescence, 18 h; TGF-beta stimulated, 500 pg/mL final; Potency, µM (top dose mostly 46.1 µM), inactives show at the highest dose activity, negative = inhibition, hits mostly inhibitors; AID 588855, 2011; hit rate 1.2% among 410,000; note: % is set by controls: 0 for no effect and ±100 for the full control effect; nearly all actives have a fitted effect of over 65% in size
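Per well, imaged GFP fluorescence of HEPG2 CAGA-GFP cells gives the signal; cells get compound, then TGF-beta (500 pg/mL final), 18 h at 37 degrees C; %Activity versus -TGF-beta and +DMSO controls.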
HepG2 viability: qHTS for Inhibitors of TGF-b: Cytotox Counterscreen; AID 588856, 2011; hit rate 0.76% among 410,000; HepG2 CAGA-GFP viability, ATP luminescence, 18 h; Potency, µM (series often up to 46.1 µM), for inactives: at the highest dose activity change, negative = cytotoxicity, hits mostly cytotoxic
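HepG2 CAGA-GFP cells (1000/well, DMEM with 1% FBS) received compound, then TGF-beta at 500 pg/mL final, and were incubated 18 hours at 37 degrees C. Viability was read by CellTiter-Glo luminescence. Media-only wells were set as complete cell-killing and DMSO as no toxicity.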
HT1080 IDH1KD tx: qHTS for induction of synthetic lethality in tumor cells producing 2HG: qHTS for the HT-1080-IDH1KD cell line | hit rate 2% among 360,000 | Potency, µM (titrated, usually from 46.1 µM), inactives show at the top dose activity, negative = toxicity, usual class: cytotoxic | HT-1080 IDH1 knockdown viability, ATP luminescence, 48 h;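 note: 0% = DMSO wells and -100% = cell-free medium wells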
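IDH1KD HT-1080 cells, 750/well, RPMI + 5% FBS; compound pinned after 2 h settling; 48 h, 37 °C; CellTiter-Glo luminescence; % activity normalised to DMSO and no-cell wells; curves fitted, classed by r2 and efficacy.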
HT1080-NT tox: qHTS for induction of synthetic lethality in tumor cells producing 2HG: qHTS for the HT-1080-NT fibrosarcoma cell line; HT-1080-NT fibrosarcoma viability, CellTiter-Glo ATP luminescence, 48 h; Potency, µM (top dose mostly 46.1 µM), for the others: at the top dose activity, negative = less viability, actives largely listed as cytotoxic; hit rate 1.6% among 360,000; AID 686970, 2013;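 note: NT is the 2HG producing partner of a matched IDH1 knockdown line; 0% = DMSO-treated cells and -100% = media-only wells without cells; nearly all actives have a fitted effect of over 55% in size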
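HT-1080-NT fibrosarcoma cells (2HG-overproducing), 750 cells/well in RPMI with 5% FBS, dosed after 2 h and incubated 48 h at 37C. CellTiter-Glo luminescence normalized to DMSO and no-cell wells; concentration-response curves fitted and classed.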
DT40 TDP1 no CPT: qHTS for Inhibitors of human tyrosyl-DNA phosphodiesterase 1 (TDP1): qHTS in cells in absence of CPT; hit rate 15% among 420,000; Potency, µM (series often up to 46.2 µM), for inactives: at the top dose activity change, negative = growth inhibition, most hits filed as inhibitors; DT40 Tdp1-/- hTDP1 cells, no CPT, ATP luminescence, 48 h; note: % is set by controls: 0 for no effect and ±100 for the full control effect; nearly all actives have a fitted effect of over 55% in size
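Compound effects on proliferation are scored in DT40 Tdp1-/-;hTDP1 cells in the absence of CPT. ATP levels (CellTiter-Glo luminescence) are recorded after a ≥48 hr, 37 °C incubation.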
* = called active by the depositor; ? = inconclusive; · = not tested or not shown. Calls come from the whole dose curve; as a rule, active = well fitted curve in the direction sought with a large enough effect; inconclusive = small, poorly fitted or top-dose-only effect, or another doubt; inactive = no such curve, though single readings can be large; an effect the other way counts as inactive or inconclusive. Potency is the fitted concentration of half-maximal effect.

SMILES	DT40 TDP1 CPT	TGFb inhibitor	HepG2 viability	HT1080 IDH1KD tx	HT1080-NT tox	DT40 TDP1 no CPT
CCOC(=O)c1c(NC(=O)CSc2cccc[n+]2[O-])sc(C(=O)Nc2ccccc2)c1C	?	-1.1%	-21.6%	-4.0%	-13.1%	18.4µM*
CN1CCN(CCCNC(=O)c2cn(C3CCCCC3)c(=O)c3c2c2ccccc2n3C)CC1	-11.0%	-0.6%	-10.3%	-5.2%	-22.7%	-11.3%
COCCn1c(N)c(N(Cc2ccccc2)C(=O)COc2ccccc2F)c(=O)[nH]c1=O	9.0%	-2.9%	-4.1%	0.8%	13.4%	-1.3%
COc1ccc(NC(=O)C#Cc2ccccc2)cc1	20.6µM*	?	27.4%	?	?	10.3µM*
COc1cccc(-c2nn(Cc3ccccc3)cc2CO)c1	0.2%	-3.2%	5.7%	-12.2%	-14.7%	-32.3%
COc1cc(-c2coc3c(C(=O)NCc4ccc(OC)c(OC)c4)cccc23)ccc1O	5.8µM*	?	-58.9%	3.26µM*	?	4.61µM*
COc1ccc(S(=O)(=O)N2CCC[C@H]2C(=O)N2CCC[C@H]2C(=O)N[C@@H](C)c2ccccc2)cc1C	?	·	·	-15.6%	6.0%	?
CCOc1cc(CNC(=O)CCCn2c(=O)c3cccn3c3cccnc32)cc(OCC)c1OCC	?	?	-60.1%	-2.9%	-0.9%	23.1µM*
COc1cc(C2C3=C(CC(C)(C)CC3=O)NC3=C2C(=O)c2ccccc23)ccc1O (configuration not stated)	-8.4%	-7.0%	-5.3%	-22.0%	-23.8%	-25.0%
O=C1NC(=O)C(Cc2ccccc2)(C2CCN(Cc3cccn3-c3cccnc3)CC2)N1 (configuration not stated)	1.8%	·	·	·	·	-17.9%
Cc1ccc(C)c(C(O)c2ncc(-c3ccccc3F)[nH]2)c1 (configuration not stated)	?	4.3%	4.6%	11.8%	22.3%	?
Cc1ccc(-c2nnc(CSc3nc4cc5c(cc4cc3C)OCO5)o2)cc1	?	0.7%	-12.6%	29.0%	3.8%	20.6µM*
O=C(Nc1cccc(S(=O)(=O)c2cccc(NC(=O)c3ccco3)c2)c1)c1ccco1	?	?	1.7%	-9.3%	?	13µM*
Cc1cc(C(=O)NNC(=O)C(C)(C)Oc2ccc(Cl)cc2)c(C)o1	1.9%	5.1%	0.3%	0.0%	-2.0%	?
CN(C)Cc1ccccc1-c1nc(NC2CCNCC2)c2ccccc2n1	0.366µM*	·	·	·	·	0.651µM*
COc1ccc(-c2nc(CSCC(=O)N3CCN(c4cc(Cl)ccc4C)CC3)c(C)o2)cc1	13µM*	17.8µM*	-33.5%	·	·	16.4µM*
Cc1ccc(S(=O)(=O)N2CCC(=O)N(C(COCc3cccc(Cl)c3)C(C)C)CC2)cc1 (configuration not stated)	?	?	2.3%	3.4%	-2.0%	20.6µM*
Cc1ccc(-n2[nH]c(C)c(C=Nc3ccc4[nH]c(=O)[nH]c4c3)c2=O)cc1	16.4µM*	?	12.6µM*	?	?	16.4µM*
COc1ccc(OC)c(/C=N/NC(=O)c2cc3c(OC)cccc3[nH]2)c1	-21.8%	6.6%	-48.4%	-7.0%	-2.9%	?
Cc1cc(C)cc(NC(=O)N2CCC(CN3CCc4ccccc4C3)CC2)c1	?	?	-20.5%	·	·	13µM*
